The values that follow come from PubChem BioAssay AID1554 (Broad Institute, 2009).

The whole screen tested about 300,000 compounds, of which about 520 (0.17%) were called active. Rule as the data show it: active = inhibition above about 50%; inconclusive = no clear call, values can overlap the other calls; inactive = below that. The sample as a whole holds a higher share of actives than the screen did.

This assay can be described thus: PubChem AID 1554. The note with it: BJeLR (HRASV12) viability, CellTiter-Glo ATP luminescence, 48 h; stronger effect = higher value; concentration not given here. For orientation: ATP-based viability assays read luminescence as a measure of living cells.
As a reminder, the inhibition is the drop in the measured response relative to a control, in per cent. In the case of `O=c1c(Cl)c(NC2CC2)cnn1-c1ccccc1`, the inhibition was -3.03% (inactive).

On to `CCOC(=O)/C(=C\c1ccc([N+](=O)[O-])cc1)C(=O)c1cc(C(C)=O)c(Nc2ccccc2)s1`, for which the inhibition was 58.8% (active).

For `COc1c(C(=O)N2CCCC2)ccc2ccccc12`, the inhibition was -16.2% (inactive).

Regarding `O=C(/C=C/c1ccco1)Nc1cccc(-c2nc3ccccc3[nH]2)c1`, the inhibition is -10.7% (inactive).

Consider `COc1cc([N+](=O)[O-])ccc1NC(=S)N1CCN(c2ccccn2)CC1`, for which the inhibition is -1.41% (inactive).

For `COC(=O)c1ccc(COC(=O)c2c(C)nn(Cc3ccccc3Cl)c2Cl)o1`, the inhibition was -0.748% (inactive).

`CSCCC(NC(=O)COc1ccccc1)C(=O)OCCOc1ccc(F)cc1` (stereo not given): the inhibition is -6.51% (inactive).

For `Cc1c(NC(=O)Nc2cccc([N+](=O)[O-])c2)c(=O)n(-c2ccccc2)n1C`, the inhibition was 1.78% (inactive).

On to `COc1ccc(C2=NOC(Cn3nc(C(=O)NCc4ccc5c(c4)OCO5)cc3-c3ccccc3)C2)cc1` (stereo not given), for which the inhibition was 8.13% (inactive).

In the case of `CC1COc2ccccc2N1S(=O)(=O)c1ccccc1` (stereo not given), the inhibition was -0.313% (inactive).

For `Nc1nc(-c2sc3nc4c(cc3c2N)CCCC4)nc(N2CCOCC2)n1`, the inhibition was -1.17% (inactive).

`CCN1C(=O)N[C@@H](c2ccccc2)C(C(=O)OC)=C1C`: the inhibition was 2.76% (inactive).

Consider `CCOc1ccc2[nH]c3nc(SCC(=O)NC4CCCC4)nnc3c2c1`, for which the inhibition is 19.9% (inactive).

As to `O=C(NNc1c2ccccc2nc2ccccc12)c1cc2ccccc2cc1O`, the inhibition was 11.9% (inactive).

In the case of `COc1cc(CN2CCN(Cc3ccc(C)cc3)CC2)c([N+](=O)[O-])cc1OC`, the inhibition is 1.71% (inactive).

Consider `Cc1ccc(Cn2cc(C(=O)NN)c(=O)c3ccc(F)cc32)cc1`, for which the inhibition is -4.45% (inactive).

As to `Cc1ccc(S(=O)(=O)n2cccc2CO)cc1`, the inhibition was -3.34% (inactive).

As for `CC1CCCC(N2CCN(C(=O)c3ccc(F)cc3)CC2)C1` (stereo not given), the inhibition is -5.87% (inactive).

Turning to `COc1ccc(N2CCN(C(C)=C3C(=O)c4ccccc4C3=O)CC2)cc1`, the inhibition was 2.27% (inactive).

`CC(C)CC[n+]1ccn(C2=C([O-])c3ccccc3C(=O)/C2=N\S(=O)(=O)c2ccccc2)c1`: the inhibition was -5.54% (inactive).
